# Test results: PubChem BioAssay (EPA / NIEHS)
# Where “and” joins values, the source holds several entries; their conditions need not be identical. Equal values may be shown once. Records with an inconclusive call do not appear. Calls of active or inactive are those of the source. Rule for the calls: active = hit-call score of the fitted dose curve at least 0.9, where 1 is the maximum; inconclusive = response in the unintended direction; inactive = score below 0.9.
# Assays:
# [1] = test system: 5-hydroxytryptamine receptor 2C (pig); test: NVS_GPCR_p5HT2C: NovaScreen (NVS) G Protein-Coupled Receptor Assay for pig Serotonin, 5-Hydroxytryptamine Receptor 2C (5HT2C) (AID 2283288)
# Summary of the method: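 Pig choroid plexus membranes; radioligand competitive binding, filter-based scintillation counting, read 1 h after dosing. Primary screen in duplicate at 25 uM; actives then run as concentration series; loss of signal versus DMSO baseline.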
# [2] = molecular target: D(1A) dopamine receptor (Homo sapiens) (UniProt P21728); test: NVS_GPCR_hDRD1: NovaScreen (NVS) G Protein-Coupled Receptor Assay for human Dopamine Receptor D1 (DRD1) (AID 2283269)
# Summary of the method: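 Radioligand displacement binding on membranes/protein extracted from HEK293 expressing human D1, cell-free; read 1 h after dosing by filter-based scintillation counting. Primary screen in duplicate at 25 uM, actives followed up in concentration series; signal loss versus DMSO baseline.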
# [3] = molecular target: human Leukotriene B4 Receptor 1 (LTB4-BLT1), LTB4R (gene 1241) (UniProt Q15722); test: NVS_GPCR_hLTB4_BLT1: NovaScreen (NVS) G Protein-Coupled Receptor Assay for human Leukotriene B4 Receptor 1 (LTB4-BLT1) (AID 2283271)
# Summary of the method: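 Radioligand displacement binding on receptor extracted from human neutrophils, cell-free, 1 h after dosing; filter-based scintillation counting. Primary screen in duplicate at 25 uM, actives retested in concentration-response up to 50 uM; loss of signal versus DMSO.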
# [4] = molecular target: human Opioid Receptor Delta 1 (Opiate D1), OPRD1 (gene 4985) (UniProt P41143); test: NVS_GPCR_hOpiate_D1: NovaScreen (NVS) G Protein-Coupled Receptor Assay for human Opioid Receptor Delta 1 (Opiate D1) (AID 2283280)
# Summary of the method: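 Radioligand displacement on membranes from CHO cells expressing the receptor, read by filter scintillation counting 1 h after dosing. Duplicate single-point screen at 25 uM, then concentration series for actives; loss of signal versus DMSO.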
# [5] = molecular target: human Thromboxane A2 Receptor (TXA2), TBXA2R (gene 6915) (UniProt P21731); test: NVS_GPCR_hTXA2: NovaScreen (NVS) G Protein-Coupled Receptor Assay for human Thromboxane A2 Receptor (TXA2) (AID 2283282);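 note: actives reduce bound radioligand signal relative to DMSO baseline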
# Summary of the method: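 Human platelet-derived receptor preparation incubated with test chemical and radiolabelled ligand for 1 hour, cell-free. Bound label was separated by filtration and counted; displacement relative to DMSO controls gave activity, screened at 25 uM, then titrated.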
# [6] = molecular target: human Neurokinin, NK2 Receptor, TACR2 (gene 6865) (UniProt P21452); test: NVS_GPCR_hNK2: NovaScreen (NVS) G Protein-Coupled Receptor Assay for human Neurokinin, NK2 Receptor (AID 2283278);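 note: actives reduce bound radioligand signal relative to DMSO baseline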
# Summary of the method: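 Radioligand binding on membranes from CHO cells expressing receptor, filter-based scintillation read 4 h after dosing. Initial duplicate screen at 25 uM, actives in concentration series; loss of signal versus DMSO.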
# [7] = molecular target: rat Serotonin, 5-Hydroxytryptamine Receptor 1 (5HT1), Non-Selective Binding, Htr1a (gene 24473) (UniProt P19327); test: NVS_GPCR_r5HT1_NonSelective: NovaScreen (NVS) G Protein-Coupled Receptor Assay for rat Serotonin, 5-Hydroxytryptamine Receptor 1 (5HT1), Non-Selective Binding (AID 2283286)
# Summary of the method: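 Rat cortical membranes, radioligand displacement, 1 h incubation, read by filter scintillation. Primary screen in duplicate at 25 uM. Hits (e.g. ≥30% inhibition) went to concentration-response up to 50 uM, fitted as loss of binding versus DMSO.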
# [8] = molecular target: rat Adrenergic, Alpha 1, Non-selective Receptor (Adra1), Adra1a (gene 29412) (UniProt P43140); test: NVS_GPCR_rAdra1_NonSelective: NovaScreen (NVS) G Protein-Coupled Receptor Assay for rat Adrenergic, Alpha 1, Non-selective Receptor (Adra1) (AID 2283289)
# Summary of the method: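 Rat forebrain membranes; radioligand displacement read by filter-based scintillation counting 1 h after dosing. Primary screen in duplicate at 25 uM; hits (e.g. ≥30% inhibition) rerun as concentration–response to 50 uM max. Fitted versus DMSO.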
# [9] = molecular target: Muscarinic acetylcholine receptor M1 (Homo sapiens) (UniProt P11229); test: NVS_GPCR_hM1: NovaScreen (NVS) G Protein-Coupled Receptor Assay for human Muscarinic, M1 Receptor (AID 2283270)
# Summary of the method: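 Cell-free radioligand displacement using membrane protein extracted from CHO cells, read by filter-based scintillation counting 1 h after dosing. Loss of bound signal fitted versus DMSO; primary screen single concentration 25 uM in duplicate, actives followed by concentration series.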
# [10] = molecular target: Muscarinic acetylcholine receptor M2 (Homo sapiens) (UniProt P08172); test: NVS_GPCR_hM2: NovaScreen (NVS) G Protein-Coupled Receptor Assay for human Muscarinic, M2 Receptor (AID 2283273)
# Summary of the method: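 Cell-free radioligand binding using membranes from CHO cells expressing the receptor; filter-based scintillation counting after 1 hour of compound exposure. Loss of specific binding relative to DMSO baseline; primary screen at 25 uM in duplicate, actives then run in concentration series.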
# [11] = molecular target: human Purinergic Receptor P2Y, P2RY1 (gene 5028) (UniProt P47900); test: NVS_GPCR_hPY2: NovaScreen (NVS) G Protein-Coupled Receptor Assay for human Purinergic Receptor P2Y (AID 2283281)
# Summary of the method: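 Cell-free radioligand binding using U937-derived protein, 1 h after dosing, filter-based scintillation counting. Screened in duplicate at 25 uM; actives rerun as concentration-response up to 50 uM; loss of signal versus DMSO.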
# [12] = molecular target: mouse Cholecystokinin, CCK1 Receptor (CCKA), Cckar (gene 12425) (UniProt O08786); test: NVS_GPCR_mCCKAPeripheral: NovaScreen (NVS) G Protein-Coupled Receptor Assay for mouse Cholecystokinin, CCK1 Receptor (CCKA) (AID 2283285)
# Summary of the method: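 Radioligand competitive displacement on mouse pancreatic membranes, 2 h incubation; filter-based scintillation counting, loss of signal versus DMSO. Single-concentration screen at 25 uM in duplicate, actives retested in concentration-response up to 50 uM.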
# [13] = molecular target: Muscarinic acetylcholine receptor M3 (Homo sapiens) (UniProt P20309); test: NVS_GPCR_hM3: NovaScreen (NVS) G Protein-Coupled Receptor Assay for human Muscarinic, M3 Receptor (AID 2283272)
# Summary of the method: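 Radioligand displacement binding on human M3 receptor in CHO-derived membranes, 1 h incubation, filter-based scintillation counting. Primary screen in duplicate at 25 uM; actives followed up in concentration series; loss of signal versus DMSO.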
# [14] = molecular target: human Muscarinic, M4 Receptor, CHRM4 (gene 1132) (UniProt P08173); test: NVS_GPCR_hM4: NovaScreen (NVS) G Protein-Coupled Receptor Assay for human Muscarinic, M4 Receptor (AID 2283274)
# Summary of the method: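 Cell-free radioligand displacement using CHO-derived human M4 receptor protein, 1 h after dosing; bound radioactivity by filtration and scintillation counting. Primary screen single 25 uM duplicate, actives followed in concentration series.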
# [15] = molecular target: Muscarinic acetylcholine receptor M5 (Homo sapiens) (UniProt P08912); test: NVS_GPCR_hM5: NovaScreen (NVS) G Protein-Coupled Receptor Assay for human Muscarinic, M5 Receptor (AID 2283275)
# Summary of the method: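 Radioligand displacement on CHO-derived membrane preparations, 1 h, filter-based scintillation counting. Single-concentration duplicate screen at 25 uM; hits (e.g. 30% inhibition) retested in singleton concentration-response up to 50 uM. Loss of binding fitted versus DMSO.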
# [16] = molecular target: human Neuropeptide Receptor Y1 (NPY1), NPY1R (gene 4886) (UniProt P25929); test: NVS_GPCR_hNPY1: NovaScreen (NVS) G Protein-Coupled Receptor Assay for human Neuropeptide Receptor Y1 (NPY1) (AID 2283276)
# Summary of the method: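 Cell-free radioligand binding using receptor extracted from SK-N-MC cells, 1 h incubation, filter-based scintillation counting. Primary screen single concentration 25 uM in duplicate; actives followed in concentration series. Loss of bound signal scored versus DMSO.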
# [17] = molecular target: Neuropeptide Y receptor type 2 (Homo sapiens) (UniProt P49146); test: NVS_GPCR_hNPY2: NovaScreen (NVS) G Protein-Coupled Receptor Assay for human Neuropeptide Receptor Y2 (NPY2) (AID 2283277)
# Summary of the method: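 Radioligand binding on membranes extracted from SK-N-MC cells, cell-free, read 1 h after dosing by filter-based scintillation counting. Loss of signal vs DMSO. Primary screen in duplicate at 25 uM; actives followed up in concentration-response up to 50 uM.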
# [18] = molecular target: human Orphanin, Opioid Related Nociceptin Receptor 1 (ORL1), OPRL1 (gene 4987) (UniProt P41146); test: NVS_GPCR_hORL1: NovaScreen (NVS) G Protein-Coupled Receptor Assay for human Orphanin, Opioid Related Nociceptin Receptor 1 (ORL1) (AID 2283283)
# Summary of the method: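 Filter-based radioligand displacement with receptor extracted from HEK293 cells, read 1 hour after dosing by scintillation counting. Duplicate single-point screen at 25 uM; qualifying chemicals then run in concentration-response to 50 uM, analysed relative to DMSO.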
# [19] = test system: rabbit Platelet Activating Factor Receptor (PAF), gene 100354046; test: NVS_GPCR_rabPAF: NovaScreen (NVS) G Protein-Coupled Receptor Assay for rabbit Platelet Activating Factor Receptor (PAF) (AID 2283287)
# Summary of the method: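 Rabbit platelet membrane preparation; radioligand displacement read by filter-based scintillation counting 1 h after dosing, loss of signal versus DMSO. Primary screen in duplicate at 25 uM, actives followed up in concentration series.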
# [20] = molecular target: human Neurotensin Receptor (NTS), NTSR1 (gene 4923) (UniProt P30989); test: NVS_GPCR_hNTS: NovaScreen (NVS) G Protein-Coupled Receptor Assay for human Neurotensin Receptor (NTS) (AID 2283279)
# Summary of the method: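 Radioligand displacement on human NTSR1 protein from CHO cells, cell-free, 1 h, filter-based scintillation counting. Primary screen at 25 uM in duplicate; hits rerun in concentration-response up to 50 uM.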
# human Thromboxane A2 Receptor (TXA2), TBXA2R (gene 6915), sequence (P21731 whole entry, looked up): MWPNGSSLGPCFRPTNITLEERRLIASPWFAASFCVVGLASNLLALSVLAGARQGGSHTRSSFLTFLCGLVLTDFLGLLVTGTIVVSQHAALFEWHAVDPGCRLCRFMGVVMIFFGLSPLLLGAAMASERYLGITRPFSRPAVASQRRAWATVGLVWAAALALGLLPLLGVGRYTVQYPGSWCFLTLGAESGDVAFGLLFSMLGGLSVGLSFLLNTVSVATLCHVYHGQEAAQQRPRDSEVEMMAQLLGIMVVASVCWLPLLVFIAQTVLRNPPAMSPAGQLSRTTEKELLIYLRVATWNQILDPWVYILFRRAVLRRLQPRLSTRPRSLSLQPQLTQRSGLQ
# Muscarinic acetylcholine receptor M2 (Homo sapiens), sequence (P08172 whole entry, looked up): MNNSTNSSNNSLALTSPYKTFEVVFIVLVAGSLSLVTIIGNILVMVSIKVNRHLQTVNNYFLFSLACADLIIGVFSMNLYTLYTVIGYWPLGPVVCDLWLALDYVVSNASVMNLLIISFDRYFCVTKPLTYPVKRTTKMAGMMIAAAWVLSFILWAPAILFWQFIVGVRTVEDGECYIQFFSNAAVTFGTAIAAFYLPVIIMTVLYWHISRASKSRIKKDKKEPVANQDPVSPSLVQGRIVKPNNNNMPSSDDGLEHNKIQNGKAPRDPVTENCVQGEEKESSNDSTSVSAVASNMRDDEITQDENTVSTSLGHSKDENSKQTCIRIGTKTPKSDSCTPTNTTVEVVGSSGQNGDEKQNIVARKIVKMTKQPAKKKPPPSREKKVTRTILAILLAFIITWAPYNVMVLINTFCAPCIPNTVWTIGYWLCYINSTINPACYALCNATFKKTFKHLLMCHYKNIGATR
# rat Adrenergic, Alpha 1, Non-selective Receptor (Adra1), Adra1a (gene 29412), sequence (P43140 whole entry, looked up): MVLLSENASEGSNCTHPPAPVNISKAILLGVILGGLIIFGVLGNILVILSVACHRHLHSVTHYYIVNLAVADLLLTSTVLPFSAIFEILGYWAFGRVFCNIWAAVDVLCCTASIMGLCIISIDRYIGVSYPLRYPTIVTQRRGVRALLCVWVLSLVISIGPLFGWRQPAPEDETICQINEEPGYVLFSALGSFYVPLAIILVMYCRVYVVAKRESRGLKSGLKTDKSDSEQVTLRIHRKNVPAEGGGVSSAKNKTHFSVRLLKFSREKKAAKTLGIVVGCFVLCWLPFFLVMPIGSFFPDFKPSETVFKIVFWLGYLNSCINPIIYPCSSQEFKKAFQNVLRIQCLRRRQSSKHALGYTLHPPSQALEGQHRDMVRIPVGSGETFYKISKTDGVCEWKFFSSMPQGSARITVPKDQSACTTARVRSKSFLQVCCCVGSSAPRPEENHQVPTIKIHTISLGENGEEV
# rat Serotonin, 5-Hydroxytryptamine Receptor 1 (5HT1), Non-Selective Binding, Htr1a (gene 24473), sequence (P19327 whole entry, looked up): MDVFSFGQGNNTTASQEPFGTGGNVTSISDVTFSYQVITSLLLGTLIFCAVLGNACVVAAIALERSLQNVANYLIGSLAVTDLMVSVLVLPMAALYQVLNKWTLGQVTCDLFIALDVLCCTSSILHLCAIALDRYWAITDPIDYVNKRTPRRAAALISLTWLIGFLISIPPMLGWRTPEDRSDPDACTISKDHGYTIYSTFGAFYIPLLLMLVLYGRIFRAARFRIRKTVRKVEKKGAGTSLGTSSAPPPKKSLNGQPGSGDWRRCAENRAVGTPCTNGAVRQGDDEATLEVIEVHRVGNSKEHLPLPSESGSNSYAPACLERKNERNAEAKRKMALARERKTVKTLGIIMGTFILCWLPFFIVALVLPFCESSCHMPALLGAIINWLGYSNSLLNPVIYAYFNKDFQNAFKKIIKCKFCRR
# D(1A) dopamine receptor (Homo sapiens), sequence (P21728 whole entry, looked up): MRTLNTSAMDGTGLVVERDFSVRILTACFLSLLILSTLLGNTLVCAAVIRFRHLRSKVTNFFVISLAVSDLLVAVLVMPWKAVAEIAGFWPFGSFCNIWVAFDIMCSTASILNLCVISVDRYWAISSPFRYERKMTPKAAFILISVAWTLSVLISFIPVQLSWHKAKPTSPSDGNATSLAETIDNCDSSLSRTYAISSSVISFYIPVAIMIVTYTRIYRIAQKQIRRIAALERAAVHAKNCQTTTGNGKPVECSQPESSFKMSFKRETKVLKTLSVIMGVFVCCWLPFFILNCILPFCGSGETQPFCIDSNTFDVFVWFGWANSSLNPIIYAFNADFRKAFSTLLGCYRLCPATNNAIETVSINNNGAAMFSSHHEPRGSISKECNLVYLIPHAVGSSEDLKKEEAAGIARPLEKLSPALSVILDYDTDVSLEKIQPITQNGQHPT
# Muscarinic acetylcholine receptor M1 (Homo sapiens), sequence (P11229 whole entry, looked up): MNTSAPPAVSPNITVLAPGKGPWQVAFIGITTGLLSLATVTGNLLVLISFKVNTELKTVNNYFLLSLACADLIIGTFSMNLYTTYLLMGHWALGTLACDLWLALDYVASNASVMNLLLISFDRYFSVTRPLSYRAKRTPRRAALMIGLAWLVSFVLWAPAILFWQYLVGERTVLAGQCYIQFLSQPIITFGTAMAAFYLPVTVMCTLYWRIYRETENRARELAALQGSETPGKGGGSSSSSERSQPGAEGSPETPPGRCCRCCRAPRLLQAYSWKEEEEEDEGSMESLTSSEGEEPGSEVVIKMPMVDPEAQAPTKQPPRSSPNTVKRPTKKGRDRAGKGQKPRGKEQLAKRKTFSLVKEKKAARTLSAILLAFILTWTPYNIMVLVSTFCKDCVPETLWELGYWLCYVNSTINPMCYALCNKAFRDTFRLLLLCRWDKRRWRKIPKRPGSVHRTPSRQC
# human Opioid Receptor Delta 1 (Opiate D1), OPRD1 (gene 4985), sequence (P41143 whole entry, looked up): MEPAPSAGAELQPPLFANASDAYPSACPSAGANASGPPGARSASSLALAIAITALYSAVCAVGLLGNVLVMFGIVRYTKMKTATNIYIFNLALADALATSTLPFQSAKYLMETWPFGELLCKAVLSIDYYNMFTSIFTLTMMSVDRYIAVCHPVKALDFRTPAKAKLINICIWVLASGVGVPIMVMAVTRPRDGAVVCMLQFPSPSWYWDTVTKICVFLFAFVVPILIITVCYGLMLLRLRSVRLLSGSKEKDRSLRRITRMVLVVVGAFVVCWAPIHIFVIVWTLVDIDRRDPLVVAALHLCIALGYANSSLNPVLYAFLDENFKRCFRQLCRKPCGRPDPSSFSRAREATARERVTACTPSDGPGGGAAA
# human Neurokinin, NK2 Receptor, TACR2 (gene 6865), sequence (P21452 whole entry, looked up): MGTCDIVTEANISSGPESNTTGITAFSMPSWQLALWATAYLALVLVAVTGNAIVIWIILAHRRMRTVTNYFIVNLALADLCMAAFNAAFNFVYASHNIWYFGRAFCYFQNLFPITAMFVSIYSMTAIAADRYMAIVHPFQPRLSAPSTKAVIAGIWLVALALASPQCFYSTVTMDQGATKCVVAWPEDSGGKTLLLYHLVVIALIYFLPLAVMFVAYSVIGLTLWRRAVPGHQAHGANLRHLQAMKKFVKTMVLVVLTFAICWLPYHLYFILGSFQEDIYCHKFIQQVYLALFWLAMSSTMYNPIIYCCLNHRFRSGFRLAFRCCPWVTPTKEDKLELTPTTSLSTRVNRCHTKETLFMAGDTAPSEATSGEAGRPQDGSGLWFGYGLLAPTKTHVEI
# mouse Cholecystokinin, CCK1 Receptor (CCKA), Cckar (gene 12425), sequence (O08786 whole entry, looked up): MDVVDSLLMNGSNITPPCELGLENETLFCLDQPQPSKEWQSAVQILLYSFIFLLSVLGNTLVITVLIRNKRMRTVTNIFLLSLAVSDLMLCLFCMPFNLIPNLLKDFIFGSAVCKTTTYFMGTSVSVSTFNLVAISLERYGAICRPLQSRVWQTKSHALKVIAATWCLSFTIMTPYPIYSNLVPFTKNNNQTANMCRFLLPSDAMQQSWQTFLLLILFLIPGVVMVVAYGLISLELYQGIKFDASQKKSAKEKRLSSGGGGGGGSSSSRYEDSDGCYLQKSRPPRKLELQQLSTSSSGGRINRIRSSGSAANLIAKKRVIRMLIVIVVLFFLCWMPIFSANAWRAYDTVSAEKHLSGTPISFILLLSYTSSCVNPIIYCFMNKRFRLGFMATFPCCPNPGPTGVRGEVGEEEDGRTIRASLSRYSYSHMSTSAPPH
# human Muscarinic, M4 Receptor, CHRM4 (gene 1132), sequence (P08173 whole entry, looked up): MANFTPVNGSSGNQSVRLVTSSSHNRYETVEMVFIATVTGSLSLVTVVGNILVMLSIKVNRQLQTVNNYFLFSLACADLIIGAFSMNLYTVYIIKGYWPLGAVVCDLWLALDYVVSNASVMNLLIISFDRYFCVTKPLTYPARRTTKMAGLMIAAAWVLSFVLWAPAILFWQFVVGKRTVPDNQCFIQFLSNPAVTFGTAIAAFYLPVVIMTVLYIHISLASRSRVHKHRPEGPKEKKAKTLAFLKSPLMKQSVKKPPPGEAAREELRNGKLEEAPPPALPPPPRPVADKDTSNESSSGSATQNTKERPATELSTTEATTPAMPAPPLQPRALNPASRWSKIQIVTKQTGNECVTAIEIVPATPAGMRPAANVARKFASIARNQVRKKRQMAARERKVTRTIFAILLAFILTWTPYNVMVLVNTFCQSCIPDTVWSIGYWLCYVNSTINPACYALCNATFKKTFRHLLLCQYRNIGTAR
# Muscarinic acetylcholine receptor M3 (Homo sapiens), sequence (P20309 whole entry, looked up): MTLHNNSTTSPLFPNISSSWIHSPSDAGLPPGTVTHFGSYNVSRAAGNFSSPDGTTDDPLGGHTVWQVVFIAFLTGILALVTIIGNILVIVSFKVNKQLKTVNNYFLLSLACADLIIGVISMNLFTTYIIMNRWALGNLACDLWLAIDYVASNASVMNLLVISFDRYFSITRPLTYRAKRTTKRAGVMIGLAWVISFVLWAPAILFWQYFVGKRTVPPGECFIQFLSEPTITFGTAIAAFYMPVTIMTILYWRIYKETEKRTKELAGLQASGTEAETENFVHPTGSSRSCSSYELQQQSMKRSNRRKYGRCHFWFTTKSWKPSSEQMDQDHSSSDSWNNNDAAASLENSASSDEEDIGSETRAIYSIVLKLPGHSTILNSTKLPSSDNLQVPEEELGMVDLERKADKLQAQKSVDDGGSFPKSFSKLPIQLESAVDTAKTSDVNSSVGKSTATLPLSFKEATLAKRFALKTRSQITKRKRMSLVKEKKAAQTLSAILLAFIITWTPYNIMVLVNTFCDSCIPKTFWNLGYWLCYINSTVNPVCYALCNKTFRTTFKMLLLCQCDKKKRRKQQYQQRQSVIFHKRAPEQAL
smiles,measurement,setting,value
CCOC(=O)Nc1cccc(OC(=O)Nc2ccccc2)c1,AC50,[1],20.3 µM (active)
O=C(O)C(F)(F)C(F)(F)C(F)(F)C(F)(F)C(F)(F)C(F)(F)C(F)(F)C(F)(F)C(F)(F)C(F)(F)F,outcome,[2],inactive
same,AC50,[3],33.4 µM (active)
same,AC50,[4],10.7 µM (active)
same,outcome,[5],inactive
Oc1c(I)cc(I)cc1I,outcome,[2],inactive
Nc1cccc2ccccc12,AC50,[2],37.8 µM (active)
same,AC50,[6],4.28 µM (active)
COc1cc(-c2ccc(N)c(OC)c2)ccc1N,AC50,[7],11.8 µM (active) and 12.6 µM (active)
same,outcome,[8],inactive
CC12CC1(C)C(=O)N(c1cc(Cl)cc(Cl)c1)C2=O (stereo not given),outcome,[6],inactive
CC(C)(C)CC(C)(C)c1ccc(O)cc1,outcome,[9],inactive
same,outcome,[10],inactive
same,AC50,[6],25 µM (active)
same,AC50,[4],8.28 µM (active)
same,outcome,[11],inactive
same,AC50,[5],43.7 µM (active)
same,AC50,[12],12 µM (active)
Nc1ncc([N+](=O)[O-])s1,outcome,[6],inactive
C=C(C)C(=O)[O][Sn]([CH2]CCC)([CH2]CCC)[CH2]CCC,AC50,[2],0.326 µM (active)
same,AC50,[9],1.9 µM (active)
same,AC50,[13],2.67 µM (active)
same,AC50,[10],5.32 µM (active)
same,AC50,[14],19.1 µM (active)
same,AC50,[15],1.23 µM (active)
same,AC50,[16],1.14 µM (active)
same,AC50,[17],14.8 µM (active)
same,AC50,[6],0.977 µM (active)
same,AC50,[4],0.761 µM (active)
same,AC50,[5],5.96 µM (active)
same,AC50,[18],1.39 µM (active)
same,AC50,[12],0.281 µM (active)
same,AC50,[7],18 µM (active)
same,AC50,[19],6.61 µM (active)
same,AC50,[8],6.86 µM (active)
COP(=S)(OC)Oc1cc(Cl)c(Cl)cc1Cl,outcome,[6],inactive
CCSC(C)CC1CC(=O)C(C(CC)=NOC/C=C/Cl)=C(O)C1 (stereo not given),AC50,[5],3.42 µM (active)
Oc1cccc2cccnc12,outcome,[16],inactive
same,AC50,[6],4.96 µM (active)
same,outcome,[20],inactive
COP(=S)(OC)Oc1ccc(S(=O)(=O)N(C)C)cc1,outcome,[6],inactive
CCN1CCC2(CC1)COc1cc3c(cc12)N(C(=O)c1ccc(-c2ccc(-c4nnc(C)o4)cc2C)cc1)CC3,AC50,[2],5.49 µM (active)
same,AC50,[9],0.646 µM (active)
same,AC50,[13],0.676 µM (active)
same,AC50,[10],1.32 µM (active)
same,AC50,[14],1.9 µM (active)
same,AC50,[15],2.03 µM (active)
same,outcome,[7],inactive
same,AC50,[19],12.5 µM (active)
same,AC50,[8],11.9 µM (active)
